Structures can show the parent of a compound that is named as a salt.
Tested on: Vero E6 infected with SARS-CoV-2
Assay: inhibition of SARS-CoV-2 cytopathic effect; higher = more antiviral protection, active = above 15
Settings: 48 h

Measured: inhibition of SARS-CoV-2 cytopathic effect

Cc1ccc(C(=O)Nc2ccc(CN3CCN(C)CC3)c(C(F)(F)F)c2)cc1C#Cc1cnc2[nH]ncc2c1
inactive: 1 nM 1.62% | 8.33 nM 6.08% | 100 nM 4.44% | 833.33 nM -8.47% | 10000 nM -20.9%

CCn1c(=O)c(-c2cc[nH]n2)cc2c(C)nc(N)nc21 [voxtalisib]
inactive: 1 nM 2.67% | 8.33 nM 3.03% | 100 nM 1.3% | 833.33 nM 0.46% | 10000 nM -4.32%

CC1=C(/C=C/C(C)=C/C=C/C(C)=C/CO)C(C)(C)CCC1 [retinol]
inactive: 1 nM -0.49% | 8.33 nM 0.39% | 100 nM 0.03% | 833.33 nM 2.09% | 10000 nM 2.75%

C[N+]1(C)CCC(OC(=O)C(c2ccccc2)c2ccccc2)CC1
inactive: 1 nM -1.59% | 8.33 nM 2.05% | 100 nM 1.2% | 833.33 nM 1.67% | 10000 nM 1.67%

CN(C)CC/C=C1/c2ccccc2COc2ccc(CC(=O)O)cc21 [Olopatadine hydrochloride (Opatanol)]
inactive: 1 nM 1.34% | 8.33 nM 1.55% | 100 nM 1.65% | 833.33 nM 6.26% | 10000 nM 0.26%

Oc1cccc(-c2nc(N3CCOCC3)c3oc4ncccc4c3n2)c1
inactive: 1 nM -0.17% | 8.33 nM 0.46% | 100 nM -0.59% | 833.33 nM -6.22% | 10000 nM -7.96%

Cc1cc2c(s1)Nc1ccccc1N=C2N1CCN(C)CC1 [olanzapine]
inactive: 1 nM -1.67% | 8.33 nM -2.18% | 100 nM -0.41% | 833.33 nM 8.51% | 10000 nM 1.41%
